Screening results (PubChem BioAssay)
Rows were chosen to be rich in hits. Some 9% of all compounds tested hit in one or more screens of this group.
ALDH1A1 inh: qHTS Assay for Inhibitors of Aldehyde Dehydrogenase 1 (ALDH1A1); Purified ALDH1A1, NADH fluorescence, propionaldehyde substrate; 220,000 compounds, 7.3% hits; Potency, µM (doses to about 75.3 µM), for inactives: at the top dose activity, negative = inhibition, most hits filed as inhibitors; Aldehyde dehydrogenase 1A1 (Homo sapiens), P00352;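 note: potency is the fitted concentration of half-maximal effect; plate controls were no enzyme wells and a reference inhibitor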
HPGD inh: qHTS Assay for Inhibitors of HPGD (15-Hydroxyprostaglandin Dehydrogenase) | AID 894, 2007 | 15-hydroxyprostaglandin dehydrogenase [NAD(+)] (Homo sapiens), P15428 | purified HPGD, NADH fluorescence kinetic, PGE2 substrate | 150,000 compounds, 4.3% hits | Potency, µM, without a hit: at the top dose activity change, negative = inhibition, most hits filed as inhibitors; note: potency is the fitted concentration of half-maximal effect
Target sequence (P15428 whole entry, looked up): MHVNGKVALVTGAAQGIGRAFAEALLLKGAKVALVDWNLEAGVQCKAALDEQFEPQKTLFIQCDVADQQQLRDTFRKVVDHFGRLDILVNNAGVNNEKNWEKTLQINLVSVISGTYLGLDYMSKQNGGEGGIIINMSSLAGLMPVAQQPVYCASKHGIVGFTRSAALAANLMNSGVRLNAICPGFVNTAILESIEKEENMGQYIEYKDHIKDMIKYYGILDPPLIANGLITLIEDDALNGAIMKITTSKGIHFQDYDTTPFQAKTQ
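NADH formation kinetics: reaction with 30 uM PGE2 and 1 mM NAD+ (final), 20 nM enzyme, Tris-HCl pH 8 with Tween 20, after 15 min compound preincubation at room temperature. Fluorescence change, last versus first of five reads.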
IMPase cell inh: qHTS Assay for Identifying the Cell-Membrane Permeable IMPase Inhibitors. Inositol monophosphatase 1 (Rattus norvegicus), P97697. CHO-M1 cells, IP1 accumulation, HTRF TR-FRET ratio. inhibition (IP1 accumulation), % at 46.1 µM. 120,000 tested, under 10 active. AID 901, 2007; active = well fitted curve in the direction sought with a large enough effect in the signal ratio, not every such curve was filed as active; inconclusive = small, poorly fitted or top-dose-only effect, or a change in a side signal; inactive = no such curve, though single readings can be large or run the other way; the % refers to the signal ratio;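 note: cells stimulated with carbachol in lithium chloride buffer; plate controls were DMSO basal wells for no effect and reference inhibitor wells for full effect; higher means more IMPase inhibition seen as more IP1 and lower FRET ratio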
Target sequence (P97697 whole entry, looked up): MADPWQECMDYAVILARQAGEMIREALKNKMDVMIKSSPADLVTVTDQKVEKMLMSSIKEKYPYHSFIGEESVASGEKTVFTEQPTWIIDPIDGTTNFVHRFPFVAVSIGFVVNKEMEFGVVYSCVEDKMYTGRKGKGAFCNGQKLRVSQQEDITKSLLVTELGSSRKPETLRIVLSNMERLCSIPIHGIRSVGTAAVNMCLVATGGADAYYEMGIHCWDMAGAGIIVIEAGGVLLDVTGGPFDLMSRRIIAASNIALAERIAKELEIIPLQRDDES
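Carbachol-driven Gq signalling in CHO-M1 cells (2000/well) generates IP1. Compounds that block IMPase raise IP1 and so reduce the FRET signal from Eu-anti-IP1 and d2-IP1 after a 10 min room-temperature lysis.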
* hit, by the source's call; ! = not active in a repeat; [ ] = dose if it differs, or a comment. Unless noted, calls come from the whole dose curve; as a rule, active = well fitted inhibition curve with a large enough effect (not every such curve was filed as active); inconclusive = small, poorly fitted or top-dose-only effect, or another doubt; inactive = no such curve, though single readings can be large or run the other way. Unless noted, % is set by controls: 0 for no effect and ±100 for the full control effect.

What do the screens show for `CC(=O)c1cccc(S(=O)(=O)NCC2CCCCC2)c1`?
ALDH1A1 inh: inconclusive; HPGD inh: -5%

What do the screens show for `CCc1cc(=O)[nH]c(SCc2ccc(C)cc2)n1`?
ALDH1A1 inh: -3%

How did COc1cc(CC(=O)OCC(=O)Nc2ccc(N3CCOCC3)cc2)cc(OC)c1OC do in these assays?
ALDH1A1 inh: -13%

Results for CCn1c(SCC(=O)N2CCC(C(N)=O)(N3CCCCC3)CC2)nnc1-c1ccccc1 ?
ALDH1A1 inh: -16%; HPGD inh: 2%; IMPase cell inh: 10

How did Cc1ccc(CC2CC(=O)N(Cc3ccco3)C2=O)cc1 (stereo unspecified) do in these assays?
ALDH1A1 inh: 19µM*; HPGD inh: -11%; IMPase cell inh: 2

Results for Cc1ccc2cc(C(c3nnnn3C3CCCC3)N(Cc3cccnc3)Cc3ccco3)c(=O)[nH]c2c1 (stereo unspecified) ?
ALDH1A1 inh: inconclusive; HPGD inh: -7%; IMPase cell inh: 5

Results for CCOc1ccc(CNc2ccc(N3CCCC3)cc2)cc1 ?
ALDH1A1 inh: 7.9µM*; HPGD inh: -2%; IMPase cell inh: 26

How did C[C@H](CCC(=O)O)C1CC[C@H]2C3CC[C@@H]4C[C@H](O)CC[C@]4(C)C3C[C@H](O)[C@]12C (stereo partly specified) do in these assays?
ALDH1A1 inh: 1%

What do the screens show for `COc1ccccc1CNc1ccc(N2CCCCC2)cc1`?
ALDH1A1 inh: inconclusive; HPGD inh: -18%; IMPase cell inh: 2

Results for CCOc1ccc(C2c3c(oc4cc(C)c(C)cc4c3=O)C(=O)N2CCCN2CCOCC2)cc1 (stereo unspecified) ?
ALDH1A1 inh: 7.9µM*; HPGD inh: -19%; IMPase cell inh: -3

What do the screens show for `CS(=O)(=O)N(CC(=O)NCCSCc1c(F)cccc1Cl)c1ccc2c(c1)OCO2`?
ALDH1A1 inh: 2.5µM*; HPGD inh: -13%; IMPase cell inh: 2

What do the screens show for `CSC1=NSC2=NC(=O)/C(=C/c3coc4ccc(O)cc4c3=O)C(=N)N12`?
ALDH1A1 inh: inconclusive; HPGD inh: 22µM*

What do the screens show for `CCC1=C2CC[C@H]3C(=O)N(c4ccccc4)C(=O)[C@H]3[C@H]2[C@@]2(Cc3ccccc3)C(=NCc3ccccc3)OC(=O)N2C1=O`?
ALDH1A1 inh: -2%; HPGD inh: -4%

What do the screens show for `O=C(c1ccc(F)cc1)N1CCC(c2ccccc2)C1` (stereo unspecified)?
ALDH1A1 inh: -2%

How did Clc1nc(-c2cccnc2)nc2scc(-c3ccccc3)c12 do in these assays?
ALDH1A1 inh: inconclusive; HPGD inh: 20µM*

How did CC(C)(C)C1CCC2(CC1)SCC(=O)N2c1ccccc1 (stereo unspecified) do in these assays?
ALDH1A1 inh: inconclusive; HPGD inh: -7%; IMPase cell inh: 0

What do the screens show for `Cc1ccc([N+](=O)[O-])cc1S(=O)(=O)N(C)C`?
ALDH1A1 inh: 32µM*!; HPGD inh: 5%; IMPase cell inh: -1

Results for CCOC(=O)N1CCN(C(=O)c2ccc3c(=O)n(-c4ccc(OC)cc4)c(=S)[nH]c3c2)CC1 ?
ALDH1A1 inh: 3%; HPGD inh: -4%; IMPase cell inh: -2

What do the screens show for `CC1CCN(S(=O)(=O)c2ccc(Br)s2)CC1`?
ALDH1A1 inh: 1%; HPGD inh: -19%; IMPase cell inh: 3

What do the screens show for `CCC(=O)Nc1nnc(SCC(=O)NCCc2ccc(OC)c(OC)c2)s1`?
ALDH1A1 inh: -12%

How did CC(C)CCn1cnc2c(sc3nc4c(cc32)CSC(C)(C)C4)c1=O do in these assays?
ALDH1A1 inh: 1.8µM*; HPGD inh: -10%; IMPase cell inh: -8

What do the screens show for `CCN1CCN(C(C)C(=O)Nc2c(C)n(C)n(-c3ccccc3)c2=O)CC1` (stereo unspecified)?
ALDH1A1 inh: 22µM*; HPGD inh: -3%; IMPase cell inh: 9

What do the screens show for `Cc1ccc(S(=O)(=O)N/N=C/c2cccc(OC3CSC3)c2)cc1`?
ALDH1A1 inh: -5%; HPGD inh: -15%

How did S=C(c1cn(CCOc2ccccc2)c2ccccc12)N1CCCC1 do in these assays?
ALDH1A1 inh: -6%; HPGD inh: -23%; IMPase cell inh: -3

Results for Cn1c(=O)c2c(nc(Cl)n2CC(=O)N2CCCCC2)n(C)c1=O ?
ALDH1A1 inh: -11%

Results for COc1ccccc1/C=C/C1(C(=O)NC2CCCC2)CC(=O)N1c1ccc(C)cc1 (stereo unspecified) ?
ALDH1A1 inh: inconclusive; HPGD inh: -8%; IMPase cell inh: 5

Results for CCCCn1nnnc1SCC(=O)Nc1sc2c(c1C#N)CCCC2 ?
ALDH1A1 inh: 28µM*; HPGD inh: -14%; IMPase cell inh: -8

How did CNCC(=O)N1CCN(c2ncc(C(F)(F)F)cc2Cl)CC1 do in these assays?
ALDH1A1 inh: -10%

How did O=c1/c(=C\c2ccc3c(c2)OCO3)sc2n1CCCN=2 do in these assays?
ALDH1A1 inh: inconclusive; HPGD inh: -16%; IMPase cell inh: 2

What do the screens show for `Cc1ccc(-n2nnnc2SCC(=O)NNC(=O)c2ccco2)cc1C`?
ALDH1A1 inh: inconclusive; HPGD inh: 3%; IMPase cell inh: -2

How did NS(=O)(=O)c1ccc(NC(=S)NCc2ccc(Cl)cc2)cc1 do in these assays?
ALDH1A1 inh: 22µM*; HPGD inh: 20µM*; IMPase cell inh: 7

How did COc1cc(=O)n2c(-c3ccccc3)csc2n1 do in these assays?
ALDH1A1 inh: 1%; HPGD inh: -13%; IMPase cell inh: 4

Results for Cc1ccc(S(=O)(=O)c2c(C)cc(C)nc2Cl)c(C)c1 ?
ALDH1A1 inh: 8%; HPGD inh: -22%; IMPase cell inh: 6

What do the screens show for `CCCOc1ccc(-c2nc3ccc(Br)cc3c(=O)o2)cc1`?
IMPase cell inh: -1

Results for COC(=O)c1cc(=O)nc2sc(-c3ccccc3)nn12 ?
ALDH1A1 inh: inconclusive; HPGD inh: -17%; IMPase cell inh: 5

What do the screens show for `CCOC(=O)C[N+]1(C)CCN(C(C)=O)CC1`?
ALDH1A1 inh: 6%

How did Cc1ccc(S(=O)(=O)N(C)C)cc1NC(=O)CN1CCN(Cc2ccccc2)CC1 do in these assays?
ALDH1A1 inh: 1%

What do the screens show for `O=C(CSc1nc2ncccc2[nH]1)NCCc1ccccc1`?
ALDH1A1 inh: 10%

Results for CCCCCCC(=O)N(O)C1CC(=O)N(c2ccc(Br)cc2)C1=O (stereo unspecified) ?
ALDH1A1 inh: 0.56µM*; HPGD inh: 7.1µM*; IMPase cell inh: 9

What do the screens show for `O=C(COC(=O)c1cc[n+]([O-])cc1)NCc1ccccc1Cl`?
ALDH1A1 inh: -8%

Results for COc1ccc(CNC(=O)c2ccc(C)o2)cc1 ?
ALDH1A1 inh: -9%; HPGD inh: 3.5µM*; IMPase cell inh: -9[0.0738 µM]
